Data on 33 compounds can be found in the supplement of paper PMC10127200.

Each structure is given as a SMILES string. Several values for one entry are separate records, joined by “and”; a condition that tells them apart may be missing. Equal values may be shown once. Where a name gives a salt, the structure may show the parent alone.

The assay has as its system A549. The assay is described as follows: Euclidean distance of Cell Painting phenotypic profile (signed KS, 77 features) to DMSO centroid (dimensionless distance); 5 or 10 uM (library dependent); higher = stronger phenotypic change vs DMSO (phenoactivity). Particulars: 48 h. The method in brief:
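At 10 or 5 uM, as set by the library, and 0.1% DMSO final, compounds were applied for 48 h to five cancer lines and one healthy fibroblast line. Stained cells were imaged confocally at 20X in 9 fields per well, and Harmony extracted 77 features scored as signed Kolmogorov-Smirnov statistics against vehicle wells on the same plate. Profiles underwent plate-position correction, correlation weighting and replicate averaging at the top dose. Phenoactivity is the Euclidean distance from each such profile to the median vehicle profile.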
Consider `CO/N=C(\C(=O)N[C@@H]1C(=O)N2C(C(=O)O)=C(CSC(=O)c3ccco3)CS[C@H]12)c1csc(N)n1` [Ceftiofur], for which the Euclidean distance worked out at 0.362.
As for `C[C@H](CCC(=O)O)[C@H]1CC[C@H]2[C@@H]3[C@H](O)C[C@@H]4C[C@H](O)CC[C@]4(C)[C@H]3C[C@H](O)[C@]12C` [Cholic acid], the figure is 0.83.
With `O=c1oc2cc(O)ccc2s1` [Tioxolone] the figure was 0.671; with `Cc1cnc(Nc2ccc(OCCN3CCCC3)cc2)nc1Nc1cccc(S(=O)(=O)NC(C)(C)C)c1`, 4.4.
With `CCCNC(C)C(=O)Nc1ccccc1C` (stereo not drawn) [Prilocaine] the figure was 0.85; with `C[C@H]1CNC(=O)c2cnn3ccc(nc23)N[C@H](C)c2cc(F)ccc2O1`, 4.83.
`CNCCc1ccccn1` [Betahistine mesylate] came in with an Euclidean distance of 0.566.
As for `CCN1CCC[C@H]1CNC(=O)c1cc(S(N)(=O)=O)ccc1OC` [Levosulpiride], the figure is 0.793; as for `S=C(NCc1ccc2c(c1)OCO2)N1CCN(c2ncnc3c2oc2ccccc23)CC1` [Amuvatinib (MP-470)], 1.72.
On to `Cc1ccc(NC(=O)C2(c3ccc4c(c3)OC(F)(F)O4)CC2)nc1-c1cccc(C(=O)O)c1` [VX-809 (Lumacaftor)], for which the Euclidean distance amounted to 0.637.
With `CCOC(=O)c1ccc(O)cc1` [Ethylparaben] the figure was 0.362.
On to `CCCCCCCCCCCCCCCC(=O)O[C@@H]1[C@@H](O)[C@@H](O)[C@@H]([C@H](NC(=O)[C@@H]2C[C@@H](CCC)CN2C)[C@H](C)Cl)O[C@@H]1SC` [Clindamycin palmitate HCl], for which the Euclidean distance was 1.05.
With `CC(=O)c1c(C)c2cnc(Nc3ccc(N4CCNCC4)cn3)nc2n(C2CCCC2)c1=O` the figure was 3.42 and 3.04; with `CC(C)c1ccc(NC(=O)Cn2cnc3c2c(=O)n(C)c(=O)n3C)cc1`, 1.06; with `Cc1ccc(C(=O)Nc2ccc(CN3CCN(C)CC3)c(C(F)(F)F)c2)cc1C#Cc1cnc2cccnn12`, 4.2.
Regarding `CO[C@@H]1[C@H](OC(=O)/C=C/C=C/C=C/C=C/C(=O)O)CC[C@]2(CO2)[C@H]1[C@@]1(C)O[C@@H]1CC=C(C)C` [Fumagillin], the Euclidean distance worked out at 2.91.
`O=C(NC1CCNCC1)c1n[nH]cc1NC(=O)c1c(Cl)cccc1Cl` gave an Euclidean distance of 3.2.
`C[C@H](CS)C(=O)N1CCC[C@H]1C(=O)O` [Captopril]: the Euclidean distance was determined as 1.13.
With `O=C(OCc1ccccc1)c1ccccc1` [Benzyl benzoate], the Euclidean distance is 1.28.
The compound `CCCC(=O)[O-].[Na+]` [Sodium butyrate] displayed an Euclidean distance of 0.966.
As for `N#CCNC(=O)c1ccc(-c2ccnc(Nc3ccc(N4CCOCC4)cc3)n2)cc1` [Momelotinib (CYT387)], the figure is 3.71; as for `CCc1c2c(nc3ccc(OC(=O)N4CCC(N5CCCCC5)CC4)cc13)-c1cc3c(c(=O)n1C2)COC(=O)[C@]3(O)CC` [Irinotecan HCl Trihydrate], 3.5.
With `COC(=O)CCC(=O)CN` [Methyl Aminolevulinate Hydrochloride] the figure was 0.774; with `O=C(O)c1ccccc1O` [Salicylic acid], 0.32; with `CCCC(=O)Nc1ccc(OCC(O)CNC(C)C)c(C(C)=O)c1` (stereo not drawn) [Acebutolol HCl], 0.8.
Turning to `CC(=O)O[C@H]1C(=O)[C@@]2(C)[C@H]([C@H](OC(=O)c3ccccc3)[C@]3(O)C[C@H](OC(=O)[C@H](O)[C@@H](NC(=O)c4ccccc4)c4ccccc4)C(C)=C1C3(C)C)[C@]1(OC(C)=O)CO[C@@H]1C[C@@H]2O` [Paclitaxel], the Euclidean distance came to 2.6.
As for `Nc1cc(Cl)c(N=C2NCCN2)c(Cl)c1` [Apraclonidine HCl], the figure is 1.57; as for `COc1ccccc1OCC(O)CN1CCN(CC(=O)Nc2c(C)cccc2C)CC1` (stereo not drawn) [Ranolazine], 0.699; as for `C1=N/C2=N/c3ccc(OCCN4CCCC4)c(c3)COC/C=C/COCc3cccc(c3)C(=C1)N2` [Pacritinib (SB1518)], 3.52.
With `CCOC(=O)[C@H](CCc1ccccc1)N[C@@H](C)C(=O)N1[C@H](C(=O)O)C[C@H]2CCCC[C@@H]21` [Trandolapril] the figure was 0.478.
With `CC(=C(CCOC(=O)C(C)C)SSC(CCOC(=O)C(C)C)=C(C)N(C=O)Cc1cnc(C)nc1N)N(C=O)Cc1cnc(C)nc1N` (stereo in doubt) [Sulbutiamine] the figure was 0.871.
`CCN(CCO)CCCC(C)Nc1ccnc2cc(Cl)ccc12` (stereo not drawn) [Hydroxychloroquine Sulfate] returned an Euclidean distance of 3.08.
The compound `CC(C)c1onc(-c2c(Cl)cccc2Cl)c1COc1ccc(/C=C/c2cccc(C(=O)O)c2)c(Cl)c1` registered an Euclidean distance of 0.795.
